Assay outcomes as filed in PubChem BioAssay.
BAZ2B inh: BAZ2B (human) inhibition; Q9UIF8; AlphaScreen BAZ2B-H3K14Ac peptide displacement; Potency, µM (titrated, usually from 114 µM), without a hit: at the top dose activity change, negative = inhibition, most hits filed as inhibitors; 4.4% of 360,000 active; also: % is scaled to controls: 0 for no effect and ±100 for the full control effect; nearly all actives have a fitted effect of over 60% in size
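Protein-peptide AlphaScreen: BAZ2B 50 nM, b-H3K14Ac 50 nM, 1x PBS pH 7.4 + 0.01% Tween-20. Preincubation 30 min RT; cpd 30 min RT (top 110 uM); beads 20 min RT, light-protected.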
HP1b binding inh: blocks HP1-beta chromodomain binding to methylated histone tails | P83916 | AlphaScreen HP1-beta / biotin-H3K9me3 peptide binding | Potency, µM (highest dose often 114 µM), inactives show top-dose activity change, negative = inhibition, usual class: inhibitors | 0.56% of 390,000 active; also: nearly all actives have a fitted effect of over 70% in size
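Compound inhibition of the preformed complex between 50 nM HP1-beta and 50 nM biotinylated H3K9me3 peptide was read by AlphaScreen. Buffer was PBS pH 7.4 with 0.01% Tween-20. Incubations ran 30 min at room temperature, with 10 ug/mL donor/acceptor beads.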
Sfp PPTase inh: blocks B. subtilis Sfp PPTase activity; Biochemical Sfp PPTase activity, qHTS; Potency, µM, for inactives: largest response in the series, negative = inhibition, most hits filed as inhibitors; 3.5% of 310,000 active; AID 1490;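 also: the enzyme is Sfp with the accession as filed and its product quenches rhodamine fluorescence; 0% = enzyme reaction without inhibitor and -100% = no enzyme wells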
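Reaction rates are the 30-min fluorescence difference (ex 525, em 598 nm) in wells containing 15 nM Sfp, 5 uM rhodamine-CoA and 12.5 uM BHQ-2-YbbR at pH 7.6 with 10 mM MgCl2.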
12-LOX inh: blocks human arachidonate 12S-lipoxygenase; Potency, µM (doses to about 108 µM), inactives show top-dose activity change, negative = inhibition, most hits filed as inhibitors; P18054; purified 12hLO, xylenol orange hydroperoxide absorbance; AID 1671190; 1.1% of 580,000 active; also: % is scaled to controls: 0 for no effect and ±100 for the full control effect
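Purified human 12hLO at 150 nM in 25 mM Hepes, 0.01% Triton X-100, pH 7.0, preincubated 15 min at room temperature with compound. Reaction started with 40 uM arachidonic acid, 30 min at room temperature. Hydroperoxide measured by Fe-xylenol orange, 573/405 nm absorbance ratio.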
JMJD2A Tudor inh: inhibitors of human JMJD2A Tudor domain; O75164; AlphaScreen JMJD2A-Tudor / H3K4me3 peptide binding; Potency, µM (highest dose often 114 µM), inactives show top-dose activity change, negative = inhibition, hits mostly inhibitors; 4.4% of 390,000 active; AID 504339; also: % is scaled to controls: 0 for no effect and ±100 for the full control effect; nearly all actives have a fitted effect of over 50% in size
G9a inh: blocks human histone lysine methyltransferase G9a | 8.8% of 350,000 active | Potency, µM (series often up to 102 µM), inactives show at the highest dose activity, negative = inhibition, most hits filed as inhibitors | G9a H3K9 monomethylation, AlphaScreen, 2 h | Q96KQ7 | AID 504332; also: % is scaled to controls: 0 for no effect and ±100 for the full control effect; nearly all actives have a fitted effect of over 75% in size
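Chemiluminescent proximity detection of H3K9 monomethylation, read after 10 min bead incubation in the dark. Reaction: 20 nM G9a, 500 nM biotin-H3K9 peptide, 20 uM SAM cofactor, 2 h, room temperature, following 15 min enzyme-compound preincubation.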
* hit, by the source's call; ? = inconclusive; / = no result given; ! = not active in a repeat; [ ] = dose if it differs, or a comment. An excerpt weighted towards active compounds, which were near 8.7% of everything screened. Calls follow the shape of the dose curve; as a rule, active = well fitted curve in the direction sought with a large enough effect; inconclusive = small, poorly fitted or top-dose-only effect, or another doubt; inactive = no such curve, though single readings can be large; an effect the other way counts as inactive or inconclusive. Potency is read from the fitted curve at half-maximal effect.

SMILES	BAZ2B inh	HP1b binding inh	Sfp PPTase inh	12-LOX inh	JMJD2A Tudor inh	G9a inh
CCS(=O)(=O)c1ccc(Cc2ccc(S(=O)(=O)CC)cc2)cc1	/	/	/	8.9µM*	/	/
Cc1ccc(-c2nc(SCC(=O)N(C)C3CCS(=O)(=O)C3)[nH]c2-c2ccc(C)cc2)cc1 (stereo not drawn)	50µM*	-17%	-5%	-26%	?	?
COc1ccc(Cl)cc1NC(=O)C(C)NC(c1ccccc1)c1ccccc1 (stereo not drawn)	-2%	29%	6%	-6%	-1%	79µM*
O=C(COc1ccc(Br)cc1Cl)NC(=S)N1CCc2ccccc21	11%	13%	0%	-18%	-6%	15%[59 µM]
O=C(Nc1cccc2ncccc12)c1cnc2ccccc2n1	/	/	/	-27%	/	/
N#Cc1c(-c2ccco2)c2c([nH]c1=S)CCCC2	1%	-22%	4.5µM*	32µM*	28µM*	?
CCC(C)c1ccc(NC(=S)Nc2ccc(OC)c(OC)c2)cc1 (stereo not drawn)	-35%	?	-2%	?	-35%	?
COCCNC(=S)NCCCNc1nc2cc3c(cc2cc1C#N)OCO3	6%	12%	14µM*	-23%	15%	-37%[59 µM]
O=C(Nc1ccc2c(c1)CCC2)c1ccc(Br)cc1	/	/	/	1%	/	/
O=C(O)c1ccc(N=Cc2c(O)ccc3ccccc23)cc1	-5%	15%	0%	-4%	?	1.1µM*
O=C(CSc1nc(CN2CCOCC2)nc2ccccc12)NCC1CCCCC1	/	/	/	-2%	/	/
COc1ccc(-c2coc3cc(OC(=O)C(C)(C)C)ccc3c2=O)cc1OC	/	/	/	-1%	/	/
O=C(Nc1ccc2c(c1)OCO2)c1cnc2n(c1=O)CCS2	11%	25%	-8%	-6%	-12%	?
CCOC12NC(=O)CC(=O)N1C(c1ccccc1)=CS2 (stereo not drawn)	-37%	13%	-10%	-27%	-16%	50µM*
O=[N+]([O-])c1ccc(N2CCN(S(=O)(=O)c3ccccc3)CC2)c2ncccc12	/	/	/	-28%	/	/
CC(C)CCn1nc(C(=O)OCC(=O)c2ccc3c(c2)NC(=O)CO3)c2ccccc2c1=O	/	/	/	11%	/	/
CCCCCC(=O)N/N=C/c1ccc([N+](=O)[O-])o1	-10%	-2%	-2%	?	-22%	11%[59 µM]
CC(=O)NS(=O)(=O)c1ccc(NC(=O)CCC(=O)Oc2ccc(C)cc2)cc1	4%	33%	16%	-21%	8%	-11%
O=C(O)c1cccc(N2C(=O)C3CC=CCC3C2=O)c1 (stereo not drawn)	1%	27%	16%	-14%	-14%	6%[59 µM]
O=C(Nc1nc2c(F)cc(F)cc2s1)c1ccco1	4%	20%	10%	29%	-15%	-12%
O=C(Oc1ccccc1C(=S)N1CCOCC1)c1cccc([N+](=O)[O-])c1	-15%	4%	6%	-24%	?	79µM*
C[n+]1nc(Nc2cccc3ccccc23)sc1-c1ccc(C(=O)O)cc1	0%	/	-16%	/	/	2%[12.7 µM]
Cc1ccc(S(=O)(=O)N2[C@@H](c3ccccc3F)C(C(=O)O)=CC[C@H]2c2ccc(Cl)c(Cl)c2)cc1	71µM*	27%	/	?	-19%	-28%[2.33 µM]
CCN(CC)CCCNC(=O)c1ccc2c(c1)NC(=O)C(CS(=O)(=O)Cc1ccc(F)cc1Cl)N2 (stereo not drawn)	-10%	11%	/	95%	-18%	10µM*
Cn1cnc([N+](=O)[O-])c1Sc1ncnc2nc[nH]c12	-5%	21%	79µM*!	?	3%	16%[12.7 µM]
SMILES	BAZ2B inh	HP1b binding inh	Sfp PPTase inh	12-LOX inh	JMJD2A Tudor inh	G9a inh
COc1ccc(-c2csc(NC(=S)NC(=O)c3ccc(S(=O)(=O)N(C)C)cc3)n2)cc1OC	-5%	23%	-22%	?	-5%	?
CN(c1ccc(OCC(=O)N2CCN(c3ncccn3)CC2)cc1)S(=O)(=O)c1cccs1	/	/	/	-1%	/	/
Cc1cc(C(=O)Nc2ccc(Br)cc2)cs1	56µM*	51%	12%	7%	12%	79µM*
O=C(OCc1noc(-c2ccco2)n1)c1cncc(Br)c1	/	/	/	7%	/	/
O=C(CSc1nnc(-c2cccnc2)n1Cc1ccco1)Nc1cccc(O)c1	-4%	8%	24%	-11%	-14%	?
CC(=O)NCC(=O)N1Cc2ccccc2CC2(CCCCN2CC2CCNCC2)C1 (stereo not drawn)	/	/	/	5%[6.33 µM]	/	/
C[N+](C)(C)CCCN1C(=O)CCCC1=O	?	16%	-25%	20%	56µM*	-53%
N#C/C(=C/C1=C(N2CCOCC2)C(=C/c2ccccc2)/CC1)C(=O)Nc1ccccc1F	/	5µM*	/	-7%	10µM*	/
NC(=O)c1ccsc1NC(=O)COc1ccccc1	-3%	?	1%	25%	50µM*	-34%[59 µM]
CCCOC(=O)c1c(-c2ccc(OCC)cc2)csc1NC(=O)c1ccoc1C	/	/	/	80%	/	/
Cc1[nH]c2ccccc2c1/C=N/Nc1nc(Nc2ccccc2)nc(N2CCOCC2)n1	40µM*	-24%	2%	-6%	?	/
Cc1c(C(=O)NCc2c(F)cc(F)cc2F)oc2ccc(S(=O)(=O)N3CCOCC3)cc12	7%	-4%	-3%	25%	22µM*	3%[59 µM]
O=C(Nc1cccc(/C=C/c2ccccn2)c1)c1ccc(-n2cncn2)c([N+](=O)[O-])c1	-33%	-2%	/	-3%	?	35µM*
NNC(=O)c1sc2cc(C(F)(F)F)cnc2c1-c1ccccn1	?	32%	-14%	0%	-9%[11.4 µM]	5.6µM*
CC(C)c1ccc(CNc2ccc3c(c2)ncn3C)cc1	40µM*	1%	-11%	0%	?	?
OCCCCCNc1ncnc2ccccc12	-3%	43%	19%	343%	1%	28%[59 µM]
Cc1ccc2c(c1)C(c1ccccc1)N(C(=O)c1ccc(Br)o1)CC(=O)N2 (stereo not drawn)	?	-1%	1%	?	?	40µM*
O=C(NCCCN1CCN(c2ccccc2F)CC1)c1ccc2nc(N3CCCCC3)sc2c1	-11%	-19%	/	?	?	11µM*
O=C(CSc1nnc(-c2ccc(Cl)cc2)n1Cc1ccco1)Nc1ccc2c(c1)OCCO2	-1%	3%	32µM*	-24%	-33%	45µM*
COC(=O)C1=C(C)N(c2ccccc2)/C(=C/c2cccs2)C1=O	-6%	20%	-4%	7%	-9%	-34%
CC(=O)Nc1sc2c(c1C#N)CCCC2	4%	29%	6%	0%	-6%	7%[59 µM]
O=C(Nc1ccc(S(=O)(=O)Nc2nccs2)cc1)c1ccc(=O)[nH]c1	50µM*	-13%	-18%	-21%	?	/
COc1ccc(CCn2nnnc2CN2CCN(C(=O)c3ccco3)CC2)cc1OC	5%	30%	18%	-2%	-3%	-7%[0.501 µM]
Cc1cc(/C=N/NC(=O)c2c(Br)cnn2C)c(C)n1-c1cccc(Br)c1	28µM*	?	2%	-21%	?	?
